Shown are actives, neighbours in structure and some others; about 5.1% of the full set was active somewhere.
S1P4 antagonist: S1P4 receptor antagonists, primary screen, cell-based; Sphingosine 1-phosphate receptor 4 (Homo sapiens), O95977; hit rate 0.26% among 220,000; S1P4-expressing cells, antagonist mode, reporter read-out; inhibition, % at 4.98 µM; in the data active = inhibition above about 29%;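 note: 0% = wells stimulated with agonist and 100% = vehicle wells without agonist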
Cl transport mod: KCC2 cotransporter modulators, thallium flux, primary screen, cell-based, HEK293 KCC2, FluoZin-2 fluorescence, MLSMR; Solute carrier family 12 member 5 (Homo sapiens), Q9H2X9; KCC2 cells, thallium flux FluoZin-2 fluorescence; B-score of Tl+ flux slope (higher = more flux/activation; lower = inhibition) at 10 µM; hit rate 2.2% among 190,000; AID 1456, 2008;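 active = thallium flux slope and its plate-corrected score both differing from the plate sample mean at a set confidence after two filtering rounds, in either direction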;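 note: slope of fluorescence scaled to starting intensity during 10 to 20 s after thallium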
S1P4 ag: S1P4 receptor agonists, primary screen, cell-based. Sphingosine 1-phosphate receptor 4 (Homo sapiens), O95977. S1P4-expressing cell line, agonist reporter assay. activation, % at 4.98 µM. hit rate 0.35% among 220,000. AID 1509, 2009; in the data active = activation above about 11%;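 note: 0% = DMSO vehicle and 100% = reference agonist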
RAM inhibit: inhibitors of the yeast RAM network, primary screen, dse1pr::URA3 reporter, 5-FOA selection; S. cerevisiae dse1pr::URA3 reporter, 5-FOA growth OD615, 2 d; analog-sensitive cbk1-as2 kinase mutant strain; hit rate 1.8% among 190,000; inhibition, % at 50 µM;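 active = inhibition above a set limit, 3 SD over mean compound inhibition, cut at about 8.4% in these data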;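 note: 0% = DMSO-only wells with no growth and 100% = 10 µM 1-NA-PP1 full growth; inhibition rescues growth on 5-FOA so higher OD means more RAM inhibition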
ROMK primary: ROMK potassium channel modulators, primary screen, cell-based, thallium flux, MLSMR library | ATP-sensitive inward rectifier potassium channel 1 (Homo sapiens), P48048 | Tet-inducible ROMK, thallium flux fluorescence; actives lie on both sides | B-score at 10 µM | hit rate 2% among 130,000 | AID 1918, 2009;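 active = signal ratio slope over the read window, or its plate-corrected B-score, at least 3 SD from the plate mean, either direction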;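 note: B-score of the F/F0 ratio slope over 7 to 12 s after thallium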
S1P3 antag: S1P3 receptor antagonists, primary screen, cell-based; Sphingosine 1-phosphate receptor 3 (Homo sapiens), Q99500; CHO S1P3 NFAT-BLA reporter, FRET fluorescence, antagonist mode; inhibition, % at 4.98 µM; hit rate 0.27% among 170,000; AID 485, 2006;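 active = inhibition above the plate cutoff, the mean inhibition of test wells on that plate plus 3 SD, cut at about 28% in these data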;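 note: cells challenged with S1P at its EC80 of 0.8 µM; blue over green emission ratio from cleaved BLA substrate after 4 h stimulation; 0% = S1P-stimulated wells and 100% = unstimulated DMSO-only wells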
Target sequence (Q99500 whole entry, looked up): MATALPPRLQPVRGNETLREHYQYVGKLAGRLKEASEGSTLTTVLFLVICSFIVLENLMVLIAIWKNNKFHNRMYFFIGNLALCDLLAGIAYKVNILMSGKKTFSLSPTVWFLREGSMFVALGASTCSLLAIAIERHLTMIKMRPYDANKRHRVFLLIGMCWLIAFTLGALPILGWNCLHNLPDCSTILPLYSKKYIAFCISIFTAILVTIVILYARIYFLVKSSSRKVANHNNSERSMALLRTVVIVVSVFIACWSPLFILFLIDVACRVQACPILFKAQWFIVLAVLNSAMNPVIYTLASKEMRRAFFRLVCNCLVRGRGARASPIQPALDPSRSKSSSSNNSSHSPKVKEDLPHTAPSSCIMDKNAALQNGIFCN
* marks the source's active call; other numbers are inactive results; . = no result given.

SMILES | S1P4 antagonist | Cl transport mod | S1P4 ag | RAM inhibit | ROMK primary | S1P3 antag
O=C(Cn1c(=O)oc2cc(S(=O)(=O)N3CCCCCC3)ccc21)NC1CCCCC1 | . | 2.2 | . | 8.8* | . | -14
Cc1c(C(=O)N/N=C/c2ccc(Cl)cc2)[nH]c2ccc(Cl)cc12 | -8 | 2.5 | 1 | 8.5* | 0.54 | -15
CCOc1ccc(NC(=O)c2ccccc2NS(=O)(=O)c2ccc(F)cc2)c([N+](=O)[O-])c1 | -13 | -1.7 | 4 | 10* | -1.4 | -4
N#Cc1c(N)n[nH]c1-c1cc2c([nH]1)CCCC2 | -2 | 0.022 | 2 | 0 | . | .
COc1coc(C(O)CN)cc1=O (centres undefined) | 6 | 0.13 | 1 | 0 | 1.9 | 12
O=C(NCc1ccc(F)cc1)c1ccc(Br)o1 | -6 | -0.15 | 1 | 1 | 0.027 | 17
CCO[C@H]1OC(C(=O)Nc2ccccc2)=C[C@@H](c2ccc(C(F)(F)F)cc2)[C@@H]1CCCO | 6 | -0.31 | -1 | 9.0* | . | -4
Cc1noc(C)c1C(=O)N1CCC2(CC1)Oc1ccc(F)cc1C(=O)C21CC(c2ccc(Cl)cc2)=NO1 (centres undefined) | . | 0.4 | . | . | . | .
CC1CN(C(=S)SCCN2C(=O)CCC2=O)CC(C)O1 (centres undefined) | -1 | -0.81 | 0 | 1 | -0.091 | -2
COc1ccc(S(=O)(=O)N2CCC(C(=O)Nc3ccc4c(c3)OCCO4)CC2)cc1OC | -3 | . | 1 | 11* | . | .
N#C/C(=C\c1cccnc1)c1nc2c(s1)CCCC2 | 23 | -0.39 | 1 | 2 | -0.25 | -8
COc1ccc(N=c2oc3cc(O)ccc3cc2C(=O)Nc2ccccn2)cc1OC | -5 | -0.84 | 2 | 6 | 0.55 | -26
O=P(c1ccccc1)(c1ccccc1)C(O)c1ccncc1 (centres undefined) | -4 | . | -1 | 2 | -2 | 10
O=C(NCc1cccnc1)c1cccs1 | -15 | 0.98 | 0 | 1 | -0.015 | 1
C=CCn1c(CCCOc2ccc(Cl)cc2Cl)nnc1SCC(=O)Nc1nccs1 | 12 | 0.72 | 0 | 8.9* | 0.15 | .
CC(C)(C)NC(=O)C(=O)NNC(=O)COc1ccc(Br)cc1 | -14 | 20* | 0 | 1 | 1.8 | -3
COCc1c(C(=O)OC/C(O)=C(\C#N)c2nc3ccccc3[nH]2)oc2ccccc12 | -17 | -0.13 | -1 | 4 | -0.84 | -14
COc1ccc([N+](=O)[O-])cc1NC(=O)C(C)Sc1ccc(C)cc1 (centres undefined) | 4 | 0.00082 | -1 | 9.2* | . | 13
CCOC(=O)c1c(-c2ccccc2)csc1NC(=O)CSc1nncs1 | 0 | -0.91 | -1 | 11* | -0.64 | -9
CCOC(CCn1c(SCc2cccc([N+](=O)[O-])c2)nc2ccccc2c1=O)OCC | -2 | -1.7 | 0 | 11* | 1.5 | 0
O=C(COc1ccc(Cl)cc1Cl)NCCSc1ccc(Cl)cc1 | -1 | . | 3 | 9.0* | 0.34 | .
O=C(C1=C[C@@H](c2ccc(C(F)(F)F)cc2)C[C@@H](OCc2ccc(CO)cc2)O1)N1CCOCC1 | -2 | -0.045 | -3 | 9.0* | . | -13
COc1cc(/C=N/NC(=S)Nc2cccc(Cl)c2C)ccc1OCC(=O)N1CC(C)OC(C)C1 (centres undefined) | 2 | 0.74 | 2 | 2 | -0.55 | 14
CCOc1cccc(C(=O)Nc2ccc3oc(Cc4ccc(Cl)cc4)nc3c2)c1 | -4 | -0.059 | 3 | 11* | . | .
O=C(CN1C(=O)NC(Cc2ccccc2)C1=O)Nc1ccccc1 (centres undefined) | -20 | -1.8 | -1 | 3 | . | .
CCCCc1nnc(NC(=O)C(C)Sc2nc(C)cc(=O)[nH]2)s1 (centres undefined) | -13 | -0.43 | 0 | 1 | . | .
O=C(c1ccc(Cl)cc1)c1cc([N+](=O)[O-])ccc1N1CCOCC1 | 0 | . | 2 | 0 | 1.7 | 7
Cc1cccc(NC(=S)NNC(=O)c2csc3c2CCC(C)C3)c1 (centres undefined) | 4 | 25* | 0 | 3 | -0.29 | .
COc1ccc(OC)c(NC(=O)CSc2nc(C)cs2)c1 | -23 | 0.028 | 1 | 1 | . | 21

Bioassay records (PubChem BioAssay)
